High-throughput results (PubChem BioAssay)
TRHR agonist: qHTS for Small Molecule Agonists and Allosteric Enhancers of Human TRH Receptor: Primary Screen for Agonists | AID 493084, 2011 | actives 0.18% (n = 360,000) | Thyrotropin-releasing hormone receptor (Homo sapiens), P34981 | activation, % at 2 µM | TRHR cells, calcium flux fluo-8, FDSS agonist mode; also: 0% is about no effect
Target sequence (P34981 whole entry, looked up): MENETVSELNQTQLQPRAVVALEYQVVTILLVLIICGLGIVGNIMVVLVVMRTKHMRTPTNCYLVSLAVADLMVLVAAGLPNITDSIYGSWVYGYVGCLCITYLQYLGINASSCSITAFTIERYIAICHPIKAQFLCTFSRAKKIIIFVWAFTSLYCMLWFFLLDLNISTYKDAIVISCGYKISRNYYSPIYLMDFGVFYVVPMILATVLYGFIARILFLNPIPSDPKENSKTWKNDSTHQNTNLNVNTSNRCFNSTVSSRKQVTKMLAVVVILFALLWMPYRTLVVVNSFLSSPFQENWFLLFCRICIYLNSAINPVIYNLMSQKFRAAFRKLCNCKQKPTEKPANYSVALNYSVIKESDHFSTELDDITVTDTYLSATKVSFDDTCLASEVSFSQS
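Read-out: compound-evoked intracellular calcium rise in TRHR cells, fluo-8 dye, kinetic FDSS fluorescence at 1 s/cycle following a 10-cycle baseline. Cells cultured overnight before dye loading (30 min–1.5 h, RT).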
D1 antagonist: Antagonist of Human D 1 Dopamine Receptor: qHTS; D(1A) dopamine receptor (Homo sapiens), P21728; HEK293 TREx D1 cells, calcium flux, dopamine EC80; hits give low values; activity change, negative = inhibition, % at 10 µM; actives 3.2% (n = 360,000); AID 504652, 2011; in the data active = activity change below about -30%; also: % is scaled to controls: 0 for no effect and ±100 for the full control effect
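Inducible Hek293 Trex D1 cells (tetracycline, overnight, 30 C). Calcium dye 30–90 min RT. Antagonist mode: EC80 dopamine added after 180 s compound read.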
D1 PAM: Potentiators of Human D1 Dopamine Receptor: qHTS. D(1A) dopamine receptor (Homo sapiens), P21728. HEK293 TREx D1 cells, calcium flux, dopamine EC20 potentiation. potentiation, % at 10 µM. actives 0.036% (n = 360,000); in the data active = potentiation above about 30%; also: 0% is about no effect
TRHR PAM: qHTS for Small Molecule Agonists and Allosteric Enhancers of Human TRH Receptor: Primary Screen for Enhancers; actives 0.66% (n = 360,000); enhancement, % at 2 µM; TRHR cells, fluo-8 calcium fluorescence, EC20 TRH enhancement; Thyrotropin-releasing hormone receptor (Homo sapiens), P34981; in the data active = enhancement above about 30%; also: 0% is about no effect
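TRHR-expressing cells loaded with fluo-8 calcium dye were read kinetically (ex 480/em 530) during compound addition, then stimulated with an EC20 of TRH (10 nM final). Enhancement of the Gq-mediated intracellular calcium response was scored.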
D1 ag: Allosteric Agonists of the Human D1 Dopamine Receptor: qHTS. D(1A) dopamine receptor (Homo sapiens), P21728. activation, % at 2 µM. actives 1% (n = 360,000). HEK293 T-REx D1 cells, calcium flux, agonist mode; also: 0% is about no effect
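Agonism was scored from calcium flux recorded over 180 s (1 read/s) after pintool compound addition, following a 10-cycle baseline. Cells were inducible force-coupled HEK293 TREx D1, plated overnight at 30 C and loaded with no-wash calcium dye.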
Starred values were filed as active, the others as inactive. Only some compounds are listed: those with a hit (about 4.6% of all), similar ones and a draw of the others. Rule as the data show it, unless noted: active = activation above about 30%; inactive = the rest.

Screening Cc1ccc2nc(N(CCCN(C)C)C(=O)CCc3ccccc3)sc2c1 returned TRHR agonist 1, D1 antagonist -2, D1 PAM 0, TRHR PAM 4 and D1 ag 16.
`O=C(NCCCN1CCCCCC1)c1ccc2c(c1)sc1nc(-c3ccccc3)cn12` gave TRHR agonist 0, D1 antagonist -12, D1 PAM 4, TRHR PAM 14 and D1 ag 2.
Cc1ccccc1N(CC(=O)NCCc1ccccc1)C(=O)CCC(=O)Nc1ccccn1 was read as TRHR agonist -3, D1 antagonist -9, D1 PAM 1, TRHR PAM 1 and D1 ag 1.
Screening COc1cccc(C2C=C(c3ccc(Br)s3)Nc3ncnn32)c1OC (stereo unspecified) returned TRHR agonist 33*, D1 antagonist -10, D1 PAM -1, TRHR PAM 0 and D1 ag 48*.
O=C(Cc1ccccc1)Nc1sc2c(c1C(=O)Nc1ccccc1Cl)CCCCC2 was read as TRHR agonist 0, D1 antagonist 17, D1 PAM 1, TRHR PAM 33* and D1 ag -1.
For CCOc1ccc(NC(=O)c2ccc(NC(=O)c3ccc(CN4CCOCC4)cc3)cc2)cc1 the results were TRHR agonist 0, D1 antagonist -34*, D1 PAM -4, TRHR PAM 0 and D1 ag 3.
Cc1csc2nc(COC(=O)c3ccccc3NC(=O)c3cccc(Br)c3)cc(=O)n12 was read as TRHR agonist 1, D1 antagonist -53*, D1 PAM 2, TRHR PAM 2 and D1 ag 0.
For Cc1cc(C)c(C)c(OCC(=O)O/N=C(\N)c2ccncc2)c1 the results were TRHR agonist 0, D1 antagonist -1, D1 PAM -2, TRHR PAM 0 and D1 ag 20.
Screening NCCCC[C@@H]1NC(=O)[C@H](CCC(=O)O)NC(=O)c2cc([N+](=O)[O-])cc(I)c2SC[C@@H](C(=O)NCC(N)=O)NC1=O returned TRHR agonist 0, D1 antagonist -44*, D1 PAM -5, TRHR PAM 10 and D1 ag -1.
Clc1cccc(N2CCN(c3ncnc4c3nc3n4CCCCC3)CC2)c1 was read as TRHR agonist -1, D1 antagonist -4, D1 PAM -1, TRHR PAM 4 and D1 ag 5.
For O=C(CS(=O)c1ccc(F)cc1)Nc1ccccc1Cl (stereo unspecified) the results were TRHR agonist 0, D1 antagonist 6, D1 PAM -4, TRHR PAM -5 and D1 ag 2.
For COc1ccc(C(=O)Nc2nc3n(n2)C(c2ccc(Cl)cc2)C=C(c2ccccc2)N3)cc1OC (stereo unspecified) the results were TRHR agonist 30*, D1 antagonist -2, D1 PAM -1, TRHR PAM 7 and D1 ag 39*.
O=C(NCCCN1CCOCC1)c1ccco1 was read as TRHR agonist 0, D1 antagonist -35*, D1 PAM -3, TRHR PAM 2 and D1 ag 2.
For CS(=O)(=O)N(CCCC(=O)N1CCCCCC1)c1cccc(Cl)c1 the results were TRHR agonist 0, D1 antagonist -38*, D1 PAM 0, TRHR PAM 5 and D1 ag 7.
O=C(Nc1cccc(F)c1)c1ccccc1 was read as TRHR agonist 1, D1 antagonist -2, D1 PAM -8, TRHR PAM 4 and D1 ag 1.
For CCCCN(CC)CCNC(=O)CCn1cnc2onc(-c3ccc(F)cc3)c2c1=O the results were TRHR agonist 4, D1 antagonist -25, D1 PAM -6, TRHR PAM -7 and D1 ag 32*.
For CN(C)c1ccc(C(C(=O)NCC2CCCO2)N(C(=O)c2snc(C(N)=O)c2N)c2ccccc2)cc1 (stereo unspecified) the results were TRHR agonist 0, D1 antagonist -15, D1 PAM -6, TRHR PAM 7 and D1 ag 3.
For Cc1ccc(NC(=O)/C(C#N)=C/c2ccc(C)s2)c(C)c1 the results were TRHR agonist 0, D1 antagonist 4, D1 PAM -2, TRHR PAM -5 and D1 ag 43*.
For COc1cccc(-c2ccc3c(N)c(C(=O)c4ccc(F)cc4)sc3n2)c1 the results were TRHR agonist 24, D1 antagonist -10, D1 PAM -4, TRHR PAM 8 and D1 ag 150*.
Screening C[C@H]1c2cccc(O)c2C(O)=C2C(=O)[C@]3(O)C(O)=C(C(N)=O)C(=O)[C@@H](N(C)C)[C@@H]3[C@@H](O)[C@@H]21 returned TRHR agonist 0, D1 antagonist -83*, D1 PAM -8, TRHR PAM -25 and D1 ag 0.
CCn1c(=N)n(CCOc2ccc(Br)cc2)c2ccccc21 was read as TRHR agonist 3, D1 antagonist -26, D1 PAM 4, TRHR PAM 12 and D1 ag 89*.
O=C(Oc1ccccc1)c1ccc(COC(=O)c2cnccn2)cc1 was read as TRHR agonist -1, D1 antagonist -14, D1 PAM -8, TRHR PAM -8 and D1 ag 7.
For CN1CCc2c(sc(NC(=O)c3ccco3)c2C(N)=O)C1 the results were TRHR agonist 1, D1 antagonist -8, D1 PAM -3, TRHR PAM 16 and D1 ag 2.
`CC1CCCC(C)N1CC(O)COC1CCC(C(C)(C)C)CC1` (stereo unspecified) gave TRHR agonist 6, D1 antagonist 25, D1 PAM -8, TRHR PAM -7 and D1 ag 31*.
For COc1cccc(CN2CCNC(=O)C2CC(=O)NCCn2ccc3ccccc32)c1OC (stereo unspecified) the results were TRHR agonist 0, D1 antagonist -85*, D1 PAM -7, TRHR PAM -1 and D1 ag 1.
Screening CCn1c(SCC(=O)N(C)CC(=O)Nc2ccc(OC)cc2)nnc1-c1ccco1 returned TRHR agonist -1, D1 antagonist -24, D1 PAM 1, TRHR PAM 38* and D1 ag 1.
`COc1ccc(Cl)cc1NC(=S)N1CCN(c2ncccn2)CC1` gave TRHR agonist -2, D1 antagonist 2, D1 PAM 3, TRHR PAM 1 and D1 ag 3.
For CCN(Cc1ccncc1)C(=O)c1cc(COc2ccc(C)c(C)c2)on1 the results were TRHR agonist -1, D1 antagonist -23, D1 PAM -12, TRHR PAM 1 and D1 ag 14.
